Unmarked numbers belong to inactive results. Inconclusive results are not listed. Calls of active or inactive are those of the source.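 How the source made its calls, unless noted: active means viability at or below 27.92% in each of two runs, the all-compound median minus 4 SD; inconclusive means no clear call, values can overlap the other calls; inactive means the rest.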
Assay: viability of PTEN-null HCT116 cells – cell-based, HCT116 clonal line, CellTiter-Glo, pilot screen (AID 824);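 further: 0% = 20 µM Hyamine control and 100% = vehicle cell control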
Conditions: HCT116 PTEN-deleted viability, 60 h, at 10 µM, active compounds read low

Row | SMILES | viability
1 | COc1ccc(-c2noc(-c3cc(C)cc(C)c3)n2)cc1OC | 96.6%
2 | Cc1c(C(=O)O)nn(-c2ccccc2)c(=O)c1C#N | 102%
3 | N#CCCN1CCN(C(=S)c2ccc(-c3cccc(Cl)c3)o2)CC1 | 83%
4 | CCCc1nnc(NC(=O)c2ccncc2)s1 | 99.1%
5 | Brc1ccccc1-c1nnc(CSc2nnc3sc4ccccc4n23)o1 | 91.7%
6 | C=CCNc1ncnc2c1cnn2-c1ccc(Cl)cc1 | 106%
7 | C(#Cc1ccccc1)CN1CCN(c2ccccn2)CC1 | 91.9%
8 | CCOc1ccc(-c2nc(CSCC(=O)N3CCN(c4cccc(OC)c4)CC3)c(C)o2)cc1 | 47.4%
9 | COc1cc(Cl)c(S(=O)(=O)N2CCN(Cc3ccc4c(c3)OCO4)CC2)cc1Cl | 82.2%
10 | Brc1ccc(-c2nnc3ccc(N4CCN(c5ccccc5)CC4)nn23)cc1 | 75.5%
11 | CCCCOc1ccccc1C1NC(=O)NC(C)=C1C(=O)OCCOC (stereo not given) | 88.1%
12 | COc1ccc(OC)c(NC(=O)C2COc3ccccc3O2)c1 (stereo not given) | 80.3%
13 | Cc1c(S(=O)(=O)N2CCc3ccccc3C2)c(=O)n(C)c(=O)n1C | 97.9%
14 | CCN1CCN(CC(=O)Nc2cccc(C)c2)C(=O)C1=O | 95.6%
15 | CCOc1ccccc1C(=O)Nc1ccc2nc(N3CCN(c4ncccn4)CC3)cc(C)c2c1 | 2.14% (active)
16 | CCOC(=O)c1ccccc1NC1c2ccccc2C(=O)N1c1ccc(C)cn1 (stereo not given) | 79.6%

Row | SMILES | viability
17 | COc1ccc(OC)c(-c2cc(C(=O)N3CCN(c4ccccc4)CC3)no2)c1 | 88.8%
18 | CCC(Sc1nc2c(cnn2-c2ccccc2)c(=O)[nH]1)C(=O)OC (stereo not given) | 91.5%
19 | COCCNc1oc(-c2ccccc2Cl)nc1C#N | 89.3%
20 | O=C(Cn1c(=O)sc2ccccc21)NCc1ccccn1 | 93.4%
21 | C=CCSc1nnc2c(n1)OC=Nc1ccccc1-2 | 101%
22 | CCc1ccccc1S(=O)(=O)Cc1ccc(C(=O)N2CCN(c3ccccc3OC)CC2)o1 | 43.5%
23 | CCCCCCC1C(C#N)=C(N)OC2=C1C(=O)CC(C)(C)C2 (stereo not given) | 96.7%
24 | CCOC(=O)C1Cn2c(nc3c(c2=O)C2(CCCC2)Cc2ccccc2-3)S1 (stereo not given) | 77.4%
25 | O=C(c1cc(C2CC2)on1)N1CCN(c2ccc(F)cc2)CC1 | 92.4%
26 | COc1cccc(CSc2nc3sc(C)c(C)c3c(=O)n2Cc2ccco2)c1 | 93%
27 | COc1ccc(-c2n[nH]c(C)c2-c2cnn(-c3ccccc3)c2)c(O)c1 | 92.2%
28 | O=C1C2CCCN2C(c2ccc(F)cc2)N1c1ccc(Cl)cc1 (stereo not given) | 67.8%
29 | CCOc1ccccc1NC1c2ccccc2C(=O)N1c1ccc(C)cn1 (stereo not given) | 88%
30 | COc1cc(/C=C/C2=NC(=O)C(C)(C)O2)ccc1O | 71.9%
31 | O=C(O)c1ccc(CSc2nnc(COc3ccc(Cl)cc3Cl)o2)cc1 | 94.1%
32 | N#Cc1c(NC(=O)CCCN2C(=O)c3ccccc3C2=O)oc(-c2ccccc2)c1-c1ccccc1 | 94.7%

Assay: RAM pathway blockade in budding yeast – dse1pr::URA3 reporter, 5-FOA selection, pilot screen (AID 869;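 active means inhibition over a set limit, the all-compound mean plus 3 SD, in both replicate runs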;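 further: 0% = DMSO wells with no growth and 100% = 10 µM 1-NA-PP1 with full growth; RAM network block rescues cells from 5-FOA so hits raise OD615 growth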)
Conditions: S. cerevisiae dse1pr::URA3 5-FOA growth, OD615, 2 d; at 10 µM; active compounds read high; strain carries analog-sensitive mutant Cbk1 kinase

Row | SMILES | inhibition [%]
33 | Cc1c(C(=O)O)nn(-c2ccccc2)c(=O)c1C#N | 1.46
34 | N#CCCN1CCN(C(=S)c2ccc(-c3cccc(Cl)c3)o2)CC1 | 1.51
35 | CCCc1nnc(NC(=O)c2ccncc2)s1 | 1.42
36 | Brc1ccccc1-c1nnc(CSc2nnc3sc4ccccc4n23)o1 | 2.15
37 | C=CCNc1ncnc2c1cnn2-c1ccc(Cl)cc1 | 4.6
38 | CCOc1ccc(-c2nc(CSCC(=O)N3CCN(c4cccc(OC)c4)CC3)c(C)o2)cc1 | 1.53
39 | COc1cc(Cl)c(S(=O)(=O)N2CCN(Cc3ccc4c(c3)OCO4)CC2)cc1Cl | 1.04
40 | Brc1ccc(-c2nnc3ccc(N4CCN(c5ccccc5)CC4)nn23)cc1 | 2.52
41 | CCCCOc1ccccc1C1NC(=O)NC(C)=C1C(=O)OCCOC (stereo not given) | 2.28
42 | COc1ccc(OC)c(NC(=O)C2COc3ccccc3O2)c1 (stereo not given) | 0.25
43 | Cc1c(S(=O)(=O)N2CCc3ccccc3C2)c(=O)n(C)c(=O)n1C | 2.17
44 | CCN1CCN(CC(=O)Nc2cccc(C)c2)C(=O)C1=O | 1.27
45 | CCOC(=O)c1ccccc1NC1c2ccccc2C(=O)N1c1ccc(C)cn1 (stereo not given) | 2.52
46 | COc1ccc(OC)c(-c2cc(C(=O)N3CCN(c4ccccc4)CC3)no2)c1 | 1.72
47 | CCC(Sc1nc2c(cnn2-c2ccccc2)c(=O)[nH]1)C(=O)OC (stereo not given) | 0.65
48 | COCCNc1oc(-c2ccccc2Cl)nc1C#N | 1.51
49 | O=C(Cn1c(=O)sc2ccccc21)NCc1ccccn1 | 1.19
50 | C=CCSc1nnc2c(n1)OC=Nc1ccccc1-2 | 3.17
51 | CCc1ccccc1S(=O)(=O)Cc1ccc(C(=O)N2CCN(c3ccccc3OC)CC2)o1 | 1.31
52 | CCCCCCC1C(C#N)=C(N)OC2=C1C(=O)CC(C)(C)C2 (stereo not given) | 0.505
53 | CCOC(=O)C1Cn2c(nc3c(c2=O)C2(CCCC2)Cc2ccccc2-3)S1 (stereo not given) | 2.23
54 | O=C(c1cc(C2CC2)on1)N1CCN(c2ccc(F)cc2)CC1 | 1.9
55 | COc1ccc(-c2n[nH]c(C)c2-c2cnn(-c3ccccc3)c2)c(O)c1 | -0.205
56 | O=C1C2CCCN2C(c2ccc(F)cc2)N1c1ccc(Cl)cc1 (stereo not given) | 3.84
57 | CCOc1ccccc1NC1c2ccccc2C(=O)N1c1ccc(C)cn1 (stereo not given) | 0.395
58 | COc1cc(/C=C/C2=NC(=O)C(C)(C)O2)ccc1O | 0.485
59 | O=C(O)c1ccc(CSc2nnc(COc3ccc(Cl)cc3Cl)o2)cc1 | 1.22
60 | N#Cc1c(NC(=O)CCCN2C(=O)c3ccccc3C2=O)oc(-c2ccccc2)c1-c1ccccc1 | -0.33

From PubChem BioAssay
